The target of test [1] is PAS domain-containing serine/threonine-protein kinase (Homo sapiens) (UniProt Q96RG2). The settings on record: at 1 µM.
Test [2] deals with Serine/threonine-protein kinase PAK 6 (Homo sapiens) (UniProt Q9NQU5). To be noted: at 1 µM.
Test [3] has the same target. The settings on record: at 10 µM.
Test [4] has as its target Activated CDC42 kinase 1 (Homo sapiens) (UniProt Q07912). To be noted: at 1 µM.
The target is the same in test [5]. The settings on record: at 10 µM.
The target in test [6] is ALK tyrosine kinase receptor (Homo sapiens) (UniProt Q9UM73). The settings on record: at 1 µM.
For test [7] the target is unchanged. To be noted: at 10 µM.
For test [8], the target named is Serine/threonine-protein kinase PAK 5 (Homo sapiens) (UniProt Q9P286). The settings on record: at 1 µM.
Test [9] has the same target. The settings on record: at 10 µM.
The target of test [10] is PAS domain-containing serine/threonine-protein kinase (Homo sapiens) (UniProt Q96RG2). To be noted: at 10 µM.

Our source for the residual activity values is ChEMBL document CHEMBL2218924, “A broad activity screen in support of a chemogenomic map for kinase signalling research and drug discovery” (Biochem J, 2013).

Sequence of ALK tyrosine kinase receptor (Homo sapiens) (Q9UM73 19-1620 limits assumed): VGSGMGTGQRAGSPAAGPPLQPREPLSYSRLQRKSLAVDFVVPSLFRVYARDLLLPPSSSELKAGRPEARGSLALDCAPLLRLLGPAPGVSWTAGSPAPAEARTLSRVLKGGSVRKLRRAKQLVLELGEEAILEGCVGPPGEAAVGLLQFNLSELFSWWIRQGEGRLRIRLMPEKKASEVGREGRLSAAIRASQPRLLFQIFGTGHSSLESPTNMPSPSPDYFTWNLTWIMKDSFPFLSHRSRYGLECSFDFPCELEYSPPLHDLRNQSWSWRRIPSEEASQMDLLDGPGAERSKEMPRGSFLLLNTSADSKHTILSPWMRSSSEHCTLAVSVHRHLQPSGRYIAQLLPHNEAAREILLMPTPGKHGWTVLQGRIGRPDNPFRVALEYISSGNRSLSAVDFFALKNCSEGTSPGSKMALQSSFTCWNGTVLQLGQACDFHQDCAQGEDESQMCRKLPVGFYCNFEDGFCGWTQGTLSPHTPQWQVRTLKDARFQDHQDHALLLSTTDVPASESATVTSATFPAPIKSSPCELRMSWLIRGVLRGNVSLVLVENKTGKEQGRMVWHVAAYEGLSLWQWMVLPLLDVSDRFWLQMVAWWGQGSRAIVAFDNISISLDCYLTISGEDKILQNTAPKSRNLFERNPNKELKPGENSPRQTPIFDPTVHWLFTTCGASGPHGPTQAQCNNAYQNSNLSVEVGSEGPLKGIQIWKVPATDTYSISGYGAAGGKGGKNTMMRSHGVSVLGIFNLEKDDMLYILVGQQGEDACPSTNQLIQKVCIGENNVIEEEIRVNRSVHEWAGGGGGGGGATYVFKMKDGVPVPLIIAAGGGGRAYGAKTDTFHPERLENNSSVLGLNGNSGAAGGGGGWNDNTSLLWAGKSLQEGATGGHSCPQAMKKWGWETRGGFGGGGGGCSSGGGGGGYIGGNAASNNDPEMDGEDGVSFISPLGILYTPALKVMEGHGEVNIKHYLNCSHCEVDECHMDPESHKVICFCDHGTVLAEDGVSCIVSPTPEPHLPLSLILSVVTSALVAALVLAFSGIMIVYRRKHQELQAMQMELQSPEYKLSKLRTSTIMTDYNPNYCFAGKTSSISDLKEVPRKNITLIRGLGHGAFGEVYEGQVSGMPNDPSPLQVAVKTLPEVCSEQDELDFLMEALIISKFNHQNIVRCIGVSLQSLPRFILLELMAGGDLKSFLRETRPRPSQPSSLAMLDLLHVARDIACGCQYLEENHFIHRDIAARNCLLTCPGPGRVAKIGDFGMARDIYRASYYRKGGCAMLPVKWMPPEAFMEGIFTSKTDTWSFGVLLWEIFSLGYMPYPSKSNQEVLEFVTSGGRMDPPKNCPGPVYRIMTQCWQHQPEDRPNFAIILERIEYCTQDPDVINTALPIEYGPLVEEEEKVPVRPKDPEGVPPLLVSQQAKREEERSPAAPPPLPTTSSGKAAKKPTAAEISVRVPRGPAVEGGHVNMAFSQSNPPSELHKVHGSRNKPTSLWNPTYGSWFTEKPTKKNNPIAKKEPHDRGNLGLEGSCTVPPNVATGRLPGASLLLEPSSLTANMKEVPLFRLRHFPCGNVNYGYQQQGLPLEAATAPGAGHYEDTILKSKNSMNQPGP
Sequence of Activated CDC42 kinase 1 (Homo sapiens) (Q07912 whole entry, looked up): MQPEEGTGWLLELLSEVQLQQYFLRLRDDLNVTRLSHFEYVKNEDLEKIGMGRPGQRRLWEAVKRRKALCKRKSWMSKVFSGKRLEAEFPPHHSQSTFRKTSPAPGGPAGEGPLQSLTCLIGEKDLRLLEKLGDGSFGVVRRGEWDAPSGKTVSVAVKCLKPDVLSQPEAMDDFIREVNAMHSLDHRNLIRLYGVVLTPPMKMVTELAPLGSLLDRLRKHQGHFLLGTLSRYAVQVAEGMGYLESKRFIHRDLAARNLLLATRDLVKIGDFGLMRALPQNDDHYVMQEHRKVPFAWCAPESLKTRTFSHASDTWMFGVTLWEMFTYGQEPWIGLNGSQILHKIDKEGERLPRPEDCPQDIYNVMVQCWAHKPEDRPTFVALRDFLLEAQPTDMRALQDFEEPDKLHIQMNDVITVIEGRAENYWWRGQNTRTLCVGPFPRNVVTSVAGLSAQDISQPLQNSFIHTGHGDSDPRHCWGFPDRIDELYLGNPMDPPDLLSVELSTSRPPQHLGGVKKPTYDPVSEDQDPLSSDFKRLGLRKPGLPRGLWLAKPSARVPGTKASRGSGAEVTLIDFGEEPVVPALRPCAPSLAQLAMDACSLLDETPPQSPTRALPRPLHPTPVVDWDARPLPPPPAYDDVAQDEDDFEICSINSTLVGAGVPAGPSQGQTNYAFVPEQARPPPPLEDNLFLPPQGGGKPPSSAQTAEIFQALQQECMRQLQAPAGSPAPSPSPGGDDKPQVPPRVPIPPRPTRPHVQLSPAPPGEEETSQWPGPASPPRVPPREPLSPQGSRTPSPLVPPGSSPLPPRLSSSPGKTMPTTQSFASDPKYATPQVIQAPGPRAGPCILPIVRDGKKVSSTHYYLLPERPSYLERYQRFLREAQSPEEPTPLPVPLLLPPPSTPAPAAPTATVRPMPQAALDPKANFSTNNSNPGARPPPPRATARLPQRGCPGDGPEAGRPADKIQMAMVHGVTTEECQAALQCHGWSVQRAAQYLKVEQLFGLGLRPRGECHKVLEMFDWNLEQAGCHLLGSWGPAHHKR
Sequence of PAS domain-containing serine/threonine-protein kinase (Homo sapiens) (Q96RG2 whole entry, the tested form may be a part): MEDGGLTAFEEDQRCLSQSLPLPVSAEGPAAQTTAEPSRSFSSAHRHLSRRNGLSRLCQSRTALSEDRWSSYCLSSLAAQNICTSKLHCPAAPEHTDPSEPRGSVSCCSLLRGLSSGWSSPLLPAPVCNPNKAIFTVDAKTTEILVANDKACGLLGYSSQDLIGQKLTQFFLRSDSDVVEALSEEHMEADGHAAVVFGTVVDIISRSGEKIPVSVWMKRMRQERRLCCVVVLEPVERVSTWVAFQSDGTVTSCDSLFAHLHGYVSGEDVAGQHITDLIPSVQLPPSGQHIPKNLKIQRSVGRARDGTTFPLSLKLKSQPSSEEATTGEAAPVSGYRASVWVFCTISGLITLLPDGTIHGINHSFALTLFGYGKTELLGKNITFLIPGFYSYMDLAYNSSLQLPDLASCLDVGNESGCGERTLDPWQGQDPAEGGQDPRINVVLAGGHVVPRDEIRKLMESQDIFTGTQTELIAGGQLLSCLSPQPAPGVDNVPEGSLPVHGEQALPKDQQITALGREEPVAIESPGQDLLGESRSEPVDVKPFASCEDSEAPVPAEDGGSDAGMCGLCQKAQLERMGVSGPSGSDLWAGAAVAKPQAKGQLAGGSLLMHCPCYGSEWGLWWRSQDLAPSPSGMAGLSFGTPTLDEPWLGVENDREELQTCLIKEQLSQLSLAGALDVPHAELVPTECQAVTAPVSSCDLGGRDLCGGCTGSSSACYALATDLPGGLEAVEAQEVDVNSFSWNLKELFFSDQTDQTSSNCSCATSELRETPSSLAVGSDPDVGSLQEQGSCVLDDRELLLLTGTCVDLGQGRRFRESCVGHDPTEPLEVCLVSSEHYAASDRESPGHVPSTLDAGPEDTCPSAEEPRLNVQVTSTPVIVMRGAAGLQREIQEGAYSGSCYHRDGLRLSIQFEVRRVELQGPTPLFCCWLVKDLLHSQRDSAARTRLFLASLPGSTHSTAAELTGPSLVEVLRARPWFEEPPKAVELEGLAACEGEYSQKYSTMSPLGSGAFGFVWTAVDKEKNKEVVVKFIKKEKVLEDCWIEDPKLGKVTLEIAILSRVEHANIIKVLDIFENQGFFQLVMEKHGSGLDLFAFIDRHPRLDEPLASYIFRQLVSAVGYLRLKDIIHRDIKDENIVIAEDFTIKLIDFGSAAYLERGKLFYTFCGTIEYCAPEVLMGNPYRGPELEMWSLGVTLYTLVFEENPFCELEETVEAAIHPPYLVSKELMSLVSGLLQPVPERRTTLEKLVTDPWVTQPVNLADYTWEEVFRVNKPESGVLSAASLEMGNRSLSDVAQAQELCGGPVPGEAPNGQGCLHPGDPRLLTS
Sequence of Serine/threonine-protein kinase PAK 5 (Homo sapiens) (Q9P286 whole entry, looked up): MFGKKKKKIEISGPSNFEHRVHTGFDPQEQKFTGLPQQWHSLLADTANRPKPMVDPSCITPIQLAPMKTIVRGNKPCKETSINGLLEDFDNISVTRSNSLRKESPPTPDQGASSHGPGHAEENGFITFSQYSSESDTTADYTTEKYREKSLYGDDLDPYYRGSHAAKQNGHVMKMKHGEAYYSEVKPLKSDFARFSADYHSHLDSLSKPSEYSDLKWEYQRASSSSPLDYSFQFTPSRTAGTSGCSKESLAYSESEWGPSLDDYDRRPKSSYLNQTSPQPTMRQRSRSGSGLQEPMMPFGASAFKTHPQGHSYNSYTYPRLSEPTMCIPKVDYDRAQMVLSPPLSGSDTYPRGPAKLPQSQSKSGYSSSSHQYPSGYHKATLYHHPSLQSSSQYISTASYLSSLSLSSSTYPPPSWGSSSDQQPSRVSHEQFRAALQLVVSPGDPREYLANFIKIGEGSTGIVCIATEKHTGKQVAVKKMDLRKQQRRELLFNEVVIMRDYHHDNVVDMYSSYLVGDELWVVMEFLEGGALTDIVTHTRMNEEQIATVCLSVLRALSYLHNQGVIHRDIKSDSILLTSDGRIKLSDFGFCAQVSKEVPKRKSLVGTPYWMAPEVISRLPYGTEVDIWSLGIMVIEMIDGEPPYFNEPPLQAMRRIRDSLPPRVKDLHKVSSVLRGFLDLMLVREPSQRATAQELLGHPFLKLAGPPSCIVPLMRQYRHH

Regarding `NC(=O)Nc1sc(-c2ccc(F)cc2)cc1C(N)=O`, the residual activity in [1] was found to be 107%.
In the case of `O=c1c2ccccc2[nH]c(=S)n1CCN1CCC(=C(c2ccc(F)cc2)c2ccc(F)cc2)CC1`, the residual activity in [1] came out at 85%.
Regarding `O=C1NC(=O)c2c1c1c3ccccc3n3c1c1c2c2ccccc2n1C1CCC3O1`, the residual activity was 19% in test [2]; 15% in [3]; 8% in test [4]; 13% in [5]; 81% in test [6]; 79% in test [7].
Regarding `CCn1cnc2c(Nc3cccc(Cl)c3)nc(N[C@@H]3CCCC[C@@H]3N)nc21`, the residual activity in test [8] came out at 38%; in test [9] it was 11%; in [2], 38%; in [3] it was 10%; in test [1] it was 113%; in test [10], 69%. For the same molecule, the residual activity in [4] worked out at 34%; in [5], 4%; in [6], 82%; in test [7], 34%.
Take `CC(C)[C@H](CO)Nc1nc(Nc2cccc(Cl)c2)c2ncn(C(C)C)c2n1`: the residual activity in test [8] came out at 50%; in test [9] it was 11%; in [2] it was 57%; in test [3], 13%; in test [1], 135%; in test [10], 116%. The residual activity in [4] was found to be 45%; in [5], 14%; in [6] it was 71%; in test [7], 26%.
As to `CCOC(=O)c1c(C)[nH]c(/C=C2\C(=O)Nc3ccccc32)c1C`, the residual activity in test [1] was found to be 93%.
The same measure, in the same setting: the figure for `CCN(CC)CCNC(=O)c1c(C)[nH]c(/C=C2\C(=O)Nc3ccc(Cl)cc32)c1C` is 70%.
Regarding `COc1cc(OC)c(/C=C2\C(=O)Nc3ccccc32)c(OC)c1`, the residual activity in [8] is 96%; in test [9] it was 93%; in test [3], 93%; in test [1] it was 92%; in [4] it was 71%; in test [5] it was 56%. Besides, the results for the residual activity in [6] and in test [7] were 89% and 75%, respectively.
With `CC(C)n1cnc2/c(=N/c3cccc(Cl)c3)nc(NCCO)[nH]c21`, the residual activity in test [1] was found to be 113%.
On to `CCc1nc(-c2ccc(OC)cc2)[nH]c1-c1ccncc1`, for which the residual activity in test [8] stood at 111%; in test [9], 105%; in test [1], 128%; in [5], 69%.
Consider `C[S+]([O-])c1ccc(-c2nc(-c3ccc(F)cc3)c(-c3ccncc3)[nH]2)cc1` (stereo not drawn), for which the residual activity in [8] was 105%; in test [9] it was 104%; in test [2], 110%; in test [3] it was 100%; in [1] it was 113%; in [10] it was 113%. In addition, the residual activity in test [4] was found to be 93%; in test [5] it was 39%; in test [6], 122%; in [7], 93%.
Regarding `CN(C)c1ccc(/C=C2\C(=O)Nc3ccccc32)cc1`, in test [1], the residual activity came to 86%.
The same measure, in the same setting: the figure for `CC(C)(C)n1nc(Cc2cccc3ccccc23)c2c(N)ncnc21` is 116%.
The same measure, in the same setting: then `O=C1Nc2cc(Br)ccc2/C1=C1/Nc2ccccc2/C1=N\O`, with 94%.
With `COc1ccc2c(c[n+](C)c3c4cc5c(cc4ccc23)OCO5)c1OC`, the residual activity in test [9] came to 87%; in [2], 99%; in test [3], 61%; in test [1], 70%; in test [10], 61%; in test [4], 84%. In addition, the values for the residual activity in test [5] and in [7] were 68% and 65%, respectively.
Turning to `COc1cc2ncnc(Nc3ccc(OCc4ccccc4)cc3)c2cc1OC`, the residual activity in test [8] was determined as 83%; in test [9], 79%; in test [2] it was 100%; in test [3] it was 103%; in test [1], 107%; in [10], 71%. The residual activity in test [4] came to 22%; in [5] it was 10%; in [6] it was 86%; in test [7], 76%.
`Nc1n[nH]c2nnc(-c3c(-c4ccccc4)nn4ccccc34)cc12`: the residual activity in test [1] was found to be 104%.
On to `c1cc(-c2cnn3cc(-c4ccc(OCCN5CCCCC5)cc4)cnc23)ccn1`, for which the residual activity in test [8] came out at 87%; in [9], 69%; in [1] it was 106%; in test [10], 57%; in [4], 63%; in test [5] it was 18%. The residual activity in test [6] is 76%; in test [7], 61%.
For the molecule `O=c1[nH]c2ccccc2n1C1CCN(Cc2ccc(-c3nc4cc5[nH]cnc5cc4nc3-c3ccccc3)cc2)CC1`, the residual activity in [8] was determined as 84%; in [9] it was 67%; in [2], 121%; in test [3] it was 68%; in [1], 86%; in test [10] it was 42%. The residual activity amounted to 98% in test [4], 77% in [5], 90% in [6] and 63% in test [7].
With `Cn1cc(/C=C2\C(=O)Nc3ccc(S(N)(=O)=O)cc32)c2ccccc21`, the residual activity in test [1] is 97%.
Consider `O=S(=O)(NCCNC/C=C/c1ccc(Br)cc1)c1cccc2cnccc12`, for which the residual activity in test [1] turned out to be 141%.
In the case of `O=C1Nc2ccc3ncsc3c2/C1=C/c1c[nH]cn1`, the residual activity in [8] was 70%; in [9] it was 34%; in test [2], 83%; in test [3] it was 36%; in test [1], 46%; in [10] it was 2%. The residual activity in test [4] is 64%; in [5], 17%; in test [6] it was 72%; in test [7] it was 57%.
Turning to `N/C(=N\[N+](=O)[O-])N/N=C\c1ccc(-c2cccc([N+](=O)[O-])c2)o1`, the residual activity was determined as 82% in test [2]; 70% in test [3]; 85% in [4]; 71% in test [5]; 85% in test [6]; 69% in [7].
As for `O=C1c2ccccc2-[n+]2ccc3c([nH]c4ccccc43)c21`, the residual activity in [1] was determined as 147%.
As for `O=[N+]([O-])/C=C/c1ccc2c(c1)OCO2`, the residual activity came out at 103% in [8]; 92% in [9]; 102% in test [3]; 107% in [1]; 87% in [10]; 83% in test [4]. The residual activity turned out to be 69% in [5], 84% in [6] and 101% in test [7].
Take `COc1ccc2c(c1)/C(=C/c1cnc[nH]1)C(=O)N2`: the residual activity in test [2] is 98%; in test [3], 53%; in test [10], 81%; in test [5], 44%; in test [6] it was 63%; in test [7], 81%.
In the case of `O=c1c(-c2ccc(F)cc2)c(-c2ccncc2)[nH]n1-c1ccc(Cl)cc1`, the residual activity in test [1] came out at 135%.
Same read-out and setting: the figure for `O=C1NC(=O)/C(=C\c2ccc3nccnc3c2)S1` is 87%; for `O=C1Nc2ccccc2/C1=C\c1c(Cl)[nH]c2ccccc12` it is 99%.
The same measure, in the same setting: the figure for `Cn1sc(=O)n(Cc2ccccc2)c1=O` is 100%.
Still for that read-out and setting: the figure for `Oc1n[nH]c2nnc(-c3c(-c4ccccc4)nn4ccccc34)cc12` is 100%.
For `CC(C)(C)c1cc(C=C(C#N)C#N)cc(Br)c1O`, the residual activity in test [2] was 111%; in test [3], 96%; in test [1] it was 80%; in [10] it was 44%; in test [4] it was 106%; in [5] it was 73%.
